# Cycloheximide cs – counter-screen hit for Shiga toxin inhibitors, cycloheximide | cell reporter, cycloheximide protein synthesis inhibition counterscreen | max response, % | 12% of 300,000 active | AID 2314; in the data active means max response mostly above about 13%, no sharp cut-off; inactive means mostly below about 14%; further: read at 38.3 µM for the half of the compounds with a filed dose; 0% is about no effect
# LmPK inhibitor – blocks Leishmania mexicana pyruvate kinase activity; 0.37% of 290,000 active; Potency, µM (highest dose often 57.5 µM), for the others: at the highest dose activity change, negative = inhibition, usual class: inhibitors; Q27686; purified LmPK, Kinase-Glo ATP luminescence, 1 h; further: potency means the concentration at half of the fitted maximal effect; on the % scale 0 is the no-effect control and ±100 the full control effect
# Target sequence (Q27686 whole entry, looked up): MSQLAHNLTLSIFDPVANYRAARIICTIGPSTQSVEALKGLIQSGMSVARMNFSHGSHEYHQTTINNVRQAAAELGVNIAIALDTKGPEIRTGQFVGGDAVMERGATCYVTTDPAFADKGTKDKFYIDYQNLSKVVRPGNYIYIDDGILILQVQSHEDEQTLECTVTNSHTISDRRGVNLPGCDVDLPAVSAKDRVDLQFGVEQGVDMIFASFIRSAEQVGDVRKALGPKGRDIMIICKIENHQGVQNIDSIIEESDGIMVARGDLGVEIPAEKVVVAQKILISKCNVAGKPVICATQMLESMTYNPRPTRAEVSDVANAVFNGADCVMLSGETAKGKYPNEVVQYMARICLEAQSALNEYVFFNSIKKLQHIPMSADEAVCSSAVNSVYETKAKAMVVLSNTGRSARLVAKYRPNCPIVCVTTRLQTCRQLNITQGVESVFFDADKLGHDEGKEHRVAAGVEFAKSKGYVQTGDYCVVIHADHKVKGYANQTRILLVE
#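 Purified LmPK (0.1 nM) with 0.5 mM PEP and 0.1 mM ADP in imidazole buffer pH 7.2 with MgCl2/KCl, 1 h at room temperature. ATP formed was read by luciferase luminescence and normalized to no-enzyme and uninhibited controls.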
# Pf growth 96h – inhibits malaria parasite growth, 96 h; P. falciparum luciferase reporter growth, 96 h; Potency, µM (highest dose often 28.7 µM), inactives show at the highest dose activity change, negative = inhibition, actives largely listed as inhibitors; 6.9% of 320,000 active; further: potency means the concentration at half of the fitted maximal effect; on the % scale 0 is the no-effect control and ±100 the full control effect
#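 Delayed-death screen, second-generation endpoint: infected erythrocytes, 2% hematocrit, 0.05% parasitemia final; 96 hours at 37 C, 5% CO2; luciferase detection reagent; luminescence decrease equals reduced growth.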
# Shiga inhibitor – inhibitors of Shiga toxin in Vero cells | Vero cells, Shiga toxin protein synthesis inhibition reporter | 9.2% of 290,000 active | inhibition, % at 38.7 µM; in the data active means inhibition mostly above about 28%, no sharp cut-off; inactive means mostly below about 43%; further: 0% is about no effect
# Pf growth 48h – inhibits P. falciparum growth in the first generation, 48 h; P. falciparum luciferase growth in erythrocytes, 48 h; Potency, µM (series often up to 28.7 µM), inactives show at the top dose activity change, negative = inhibition, hits mostly inhibitors; 5.9% of 310,000 active; AID 504832; further: potency means the concentration at half of the fitted maximal effect; on the % scale 0 is the no-effect control and ±100 the full control effect
#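 Erythrocytes infected with P. falciparum carrying an integrated firefly luciferase reporter (2% hematocrit, 0.1% parasitemia final) were exposed to compounds in RPMI 1640 with 0.5% Albumax at 37 C, 5% CO2. Growth inhibition was scored as reduced luminescence.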
# An asterisk follows results filed as active; ? = inconclusive; . = no result given; ! = a repeat was not active; [ ] = another dose, or the depositor's remark. Only some compounds are listed: those with a hit (about 22% of all), similar ones and a draw of the others. Unless noted, the call rests on the fitted dose curve; in most records, active means well fitted inhibition curve with a large enough effect; inconclusive means small, poorly fitted or top-dose-only effect, or another doubt; inactive means no such curve, though single readings can be large or run the other way.
SMILES,Cycloheximide cs,LmPK inhibitor,Pf growth 96h,Shiga inhibitor,Pf growth 48h
CCOc1ccc(N2C(=O)C(c3ccccc3)=C(c3nc4ccccc4s3)C2NC(C)=O)cc1 (stereo not given),1.7,-7.7%,?,14.9,.
O=C(NC(=S)Nc1cccc(NC(=S)NC(=O)c2ccco2)n1)c1ccco1,9.1,1.7%,1.31µM*,-0.8,-10.2%
CN(C)CCCNC(=O)C1(O)c2cc(Br)ccc2NC(=O)N1c1ccc(Cl)cc1 (stereo not given),-3.1,4.9%,?,6.3,1.7%
COC(C[C@H]1O[C@H]1[C@H](O)[C@H](C)OCc1ccccc1)OC,-5.5,1.8%,60.5%,-2.3,48.5%
COc1ccccc1-c1cc(C(F)(F)F)nc(S(=O)(=O)CCCC(=O)NCc2ccc(F)cc2)n1,19.7*,9.4%,2.94µM*,-25.5,?
COc1cccc(/C(O)=C2\C(=O)C(=O)N(c3ccccn3)C2c2ccccc2OC)c1 (stereo not given),-1.2,-1.7%,5.22µM*,28.3,8.1%
Cc1ccc(NN=C2c3ccccc3-c3ccccc32)cc1,48.3*,5.1%,184.9%,69.7*,106.3%
CCc1ccc(Nc2cc(C)nc3nc(C)nn23)cc1,-1.9,-6.0%,-10.4%,-3.4,1.31µM*
COc1ccc(C(=O)c2ccc(C)cc2)c(O)c1,.,.,45.3%,.,54.3%
Cc1cc(C(=O)N(NC(=O)C(C)C)c2ccccc2)cs1,-1.3,4.8%,8.28µM*,19.1,-12.3%
CSc1nc(-c2ccccc2)[nH]c(=S)c1C(C)=O,-2.7,-0.4%,9.28µM*,-14.1,.
COc1cccc(N(CC(=O)N2CCN(C)CC2)S(=O)(=O)c2ccc(C)cc2)c1,-2.1,7.6%,11.7µM*,-6.6,-10.2%
CC(C)(C)[C@H]1C=C(C(=O)NCc2nc3ccccc3[nH]2)O[C@@H](OCc2ccc(CO)cc2)C1,-3.0,0.7%,?,-3.1,?
CC1CN(CC(=O)Nc2ccc(S(N)(=O)=O)cc2)CC(C)O1 (stereo not given),-2.7,4.1%,28.8%,-6.4,30.2%
CN=C(NC1CCCCC1)c1ccc([N+](=O)[O-])cc1,1.3,-6.3%,-10.9%,-3.5,17.9%
COCCn1cnc2c(c1=O)c1nc3ccccc3nc1n2/N=C/c1ccco1,-1.6,2.0%,47.6%,4.2,19.4%
CCn1c(C)nc2cc(-c3nnc(-c4c(-c5ccccc5)noc4C)o3)ccc21,-6.8,-3.7%,-3.4%,-12.6,9.28µM*
CCOC(=O)c1c(Nc2ccccc2OCCOC)n[nH]c1C,-0.3,-9.8%,9.28µM*,-13.1,?
COc1ccc(-c2nsc(SCC(=O)Nc3cc(C)on3)n2)cc1,6.8,4.6%,?,6.8,5.86µM*
CN1CCC(N(C)S(=O)(=O)c2ccc(NC(=O)COc3ccc(F)cc3Cl)cc2)CC1,-1.6,-2.1%,?,-8.7,?
CCCCC(=O)Nc1ccc(NC(=O)c2ccc([N+](=O)[O-])cc2)cc1OC,1.5,-3.2%,?,-3.6,27.4%
Cc1cc2oc(=O)c(CC(=O)NCCCO)c(C)c2c2occ(C(C)(C)C)c12,8.2,6.6%,10.1%,-2.7,-0.5%[0.00184 µM]
CCOc1ccc(NC(=S)N2CCC(N(C)CCN3CCOCC3)CC2)cc1,-3.3,-5.0%,3.3%,-0.8,-4.1%
NC(N)=Nc1nc(CSCC/C(N)=N/S(N)(=O)=O)cs1,-3.3,0.8%,4.26µM*!,-12.6,-0.9%
COc1ccc(CCNC(=O)c2cc(-c3cc(C)c(C)cc3O)n[nH]2)cc1OC,1.2,6.9%,-6.8%,-5.6,?
SMILES,Cycloheximide cs,LmPK inhibitor,Pf growth 96h,Shiga inhibitor,Pf growth 48h
COC(=O)Cc1cccc2c(=O)c3ccccc3oc12,-2.6,-1.3%,4.5%,21.9,0.6%
COc1ccc(C2c3c(ccc4ccccc34)Oc3ncn4nc(-c5ccco5)nc4c32)cc1 (stereo not given),-5.1,4.0%,3.7µM*,-11.9,?
Cc1ccsc1C(C(=O)NC(C)(C)C)N(C(=O)c1csnn1)c1ccccc1 (stereo not given),7.2,2.2%,-1.1%,-4.9,?
CCOC(=O)CCNC(=O)c1ccc2nc(C3CCCCC3)oc2c1,17.2*,2.9%,?,26.7,0.0%
Cc1c(C(=O)OC2CCCC2C)[nH]c2c1C(=O)CCC2 (stereo not given),48.2*,0.0%,-15.0%,63.9*,-7.6%
Cc1cc(NCCCN2CCOCC2)n2ncc(-c3ccc(Cl)cc3)c2n1,21.9*,-0.1%,22.2%,59.3,39.2%
Cc1nn(CC(=O)NCCc2ccc(Cl)cc2Cl)c(C)c1[N+](=O)[O-],1.4,1.2%,?,-5.3,11.7µM*
O=C(NN=C1C2CC3CC(C2)CC1C3)c1cccc(S(=O)(=O)N2CCOCC2)c1,-2.3,-1.4%,10.0%,-14.3,14.2%
Cc1cccc(NC(=S)NC(=O)c2ccco2)c1C,31.6,-2.8%,11.4%,14.4,38.2%
COc1ccc(Br)cc1CNC(=O)C1CCN(S(=O)(=O)N2CCC(C)CC2)CC1,-4.6,-1.1%,11.7µM*,-0.8,?
CCn1ncc(Br)c1C(=O)Nc1cc(C(=O)OC)ccc1C(=O)OC,14.6*,-1.2%,?,37.4*,35.0%
CCCCn1c(N)c(N(CC(C)C)C(=O)CCNC(=O)c2ccc(Br)cc2)c(=O)[nH]c1=O,.,.,?,.,-13.5%
COc1cccc(CNS(=O)(=O)c2ccc3c(c2)C(C)(C)C(=O)N3C)c1,-4.4,0.4%,12.3%,-10.0,7.7%
CCn1cnc2cc(NC(=O)c3ccco3)ccc21,30.0*,-16.8%,267.1%,19.8,293.6%
CCSc1nnc(NC(=O)c2cnccn2)s1,-1.2,-2.5%,-12.0%,-3.2,13.8%
O=C(CCN1C(=O)C2CC=CCC2C1=O)NC1CCCCC1 (stereo not given),7.8,-1.5%,-19.2%,11.1,29.6%
CCOC(=O)C1CCCN(C(=O)c2cccc(S(=O)(=O)N(C)c3c(C)n(C)n(-c4ccccc4)c3=O)c2)C1 (stereo not given),-2.4,-7.2%,-5.4%,-7.5,-4.2%
COc1cc([N+](=O)[O-])cc2sc(NC(=O)c3c(F)cccc3F)nc12,1.0,-16.5%,84.2%,37.8,92.5%
OCC1(CCc2ccccc2)CCN(Cc2cccn2-c2cccnc2)CC1,-5.1,0.4%,?,-10.9,-18.6%
O=C(CNC(=O)c1ccc(S(=O)(=O)N2CCCC2)cc1)N/N=C/c1ccco1,-2.4,4.1%,2.9%,-1.2,2.8%
CC(C)c1ccc(/C=N/Nc2ccc(C(=O)O)cc2)cc1,2.3,-4.7%,-22.6%,9.1,43.2%
CCOC(=O)COc1cc(Br)c(/C=N/Nc2ccccc2)cc1OC,-1.4,2.4%,10.4µM*,-6.9,8.28µM*
COCCNC(=S)N1CCc2cc(OC)c(OC)cc2C1COc1ccc(C(C)C)cc1 (stereo not given),-2.5,-2.1%,8.28µM*,-18.9,11.7µM*
O=C(NCC1CCN(Cc2ccccc2F)CC1)Nc1cccc(Br)c1,1.5,-0.9%,-0.6%,16.6,?
NC1=NC(S)C2N=CN=C2N1 (stereo not given),.,.,7.57µM*,.,?
O=C(c1cc2cc(F)ccc2[nH]1)N1CCC2(CC1)OCCO2,30.5*,3.1%,?,50.5*,?
CCOC(=O)c1cc(C#N)c(N2CCNCC2)nc1C(F)(F)F,-1.3,-1.5%,99.0%,-9.1,?
Cc1ccc(S(=O)(=O)Nn2c(C)nnc2-n2nc(C)cc2C)cc1,-2.7,-5.0%,-5.2%,26.4,7.0%
O=C(O)C1CC=CCC1C(=O)Nc1ccc2c(c1)CCC2 (stereo not given),-2.3,-0.9%,13.7%,22.8,5.7%
